From the supplement of paper PMC6555819

Assays:
Experiment in all cases: PBM binding z-score (relative to random genomic background probes); higher = stronger binding; sequences stand for … in GC…GCGATTGACAGCGTAGAATGAAGG
[1] = tested on: RARb homodimer (NR concentration 270 nM)
Outline: (§1)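 Each nuclear receptor dimer, without ligand, was incubated for 1 h on custom Agilent 4×180K protein-binding microarrays. Binding was detected with antibodies against each partner (one per run), and scanned fluorescence was regression-normalized. The binding z-scores are referenced to random human genomic background probes.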

[2] = tested on: RARg:RXRa (NR concentration 270 nM, RXRa partner concentration 90 nM)
Outline: as §1

[3] = tested on: RARg homodimer (NR concentration 270 nM)
Outline: as §1

[4] = tested on: RXRa DBDmut IVT, anti-RXR (DBD mutation: RXRa K156A/R161A, NR concentration 90 nM)
Outline: as §1

[5] = tested on: RXRa homodimer (NR concentration 180 nM)
Outline: as §1

[6] = tested on: THRa:RXRa (NR concentration 90 nM, RXRa partner concentration 90 nM)
Outline: as §1

[7] = tested on: THRa homodimer (NR concentration 90 nM)
Outline: as §1

[8] = tested on: VDR homodimer (NR concentration 270 nM)
Outline: as §1

Row | Sequence | PBM binding z-score [1] | PBM binding z-score [2] | PBM binding z-score [3] | PBM binding z-score [4] | PBM binding z-score [5] | PBM binding z-score [6] | PBM binding z-score [7] | PBM binding z-score [8]
1 | TCGAGTAGGTTACCAATGGAGCATTCAGCTTTCT | -0.304 | 0.18 | 0.258 | 0.293 | 0.319 | -0.213 | -0.898 | -0.759
2 | TCTTGTATATCAATAGAGGTTAAGAAAGTGCGCT | 1.38 | 0.864 | 0.687 | 1.05 | 1.58 | 1.72 | -0.0174 | 0.47
3 | TAGCCTAGGTCATTGGGCCAGTATGGTACGCATC | 2.8 | 3.75 | 3.81 | 1.46 | 2.73 | 2.81 | 0.583 | 0.715
4 | CGTCAAAGTTTAACTAAGGTAACGTAAAGCACGC | 1.7 | 1.51 | 1.92 | 1.68 | 0.784 | 4.66 | 1.99 | 0.79
5 | GCGACTAGGGCATCAGCAGGTTACCATAACTTAA | 0.836 | 1.12 | 0.817 | 0.0692 | 0.47 | 0.885 | 0.0227 | -0.299
6 | ATCTCTAGGTAAAAGCTCAGTGAATCCCGAGGAT | -0.335 | -0.0468 | 0.135 | -0.625 | -0.149 | 0.0962 | -0.296 | -0.497
7 | CCTCGGCGGACAGAAGGTCAGAGCTGTCCGCTTT | 2.77 | 2.53 | 1.99 | -0.44 | 1.64 | 1.05 | -0.714 | -0.703
8 | TCATATAGGCAAAGGTGAAAGTCGAACGATATGA | 1.42 | 1.59 | 1.08 | 0.694 | 2.3 | 1.22 | -0.37 | -0.123
9 | GCTCGGTGGACAAGGTCAGAGCTTTGTCCGTAGA | 2.7 | 2.44 | 2.14 | 0.246 | 1.96 | 2.48 | 1.14 | 0.24
10 | CAAACTAGGTCAGAGGTCAAAGTCGAGCCAACCA | 5.04 | 7.59 | 6.79 | 2.96 | 9.16 | 4.3 | 2.24 | 4.21
11 | ACTATTAGTTGAGATGAGGGCAACCGATAGGTTG | 1.05 | 0.932 | 0.979 | 0.642 | 0.671 | 2.84 | 0.833 | 1.18
12 | GATACATGGTCAAGGCCAGAGTACGCGTATTGAT | 0.856 | 0.785 | 0.985 | -0.244 | 0.439 | 0.149 | -0.41 | 0.0812
13 | CAAACTAGATCAAGAGGTCAAAGTCCGCTTCCCG | 4.71 | 4.84 | 3.96 | 1.69 | 5.73 | 3.93 | 1.67 | 3.23
14 | CCTACTGGGCCATTCAGAGGTCATTGGTCATATG | 4.14 | 4.18 | 2.64 | 0.884 | 3.6 | 3.14 | 1.34 | 3.34
15 | CCGACTGGGGCATAAGGTGACCATAAGCCAGCCC | 1.26 | 0.678 | 0.621 | -1.25 | 0.516 | 1.7 | 0.792 | -0.621
16 | CCGACTGGGGCAGAAAGGTTACCATTCCATCCGG | 1.92 | 1.35 | 1 | -0.71 | 1.3 | 0.555 | -0.451 | -0.34
17 | CCTTACAGGTCACTCCAGGTTATAGCATCGGAGT | 3.76 | 4.74 | 4.71 | 2.2 | 4.35 | 5.15 | 1.32 | 2.04
18 | CCGACTGGGGCAAAGCTTACCATACTCAGTACGA | -0.047 | 0.0271 | 0.339 | 0.525 | -0.115 | -0.341 | -0.519 | -0.448
19 | GCATTTAGGTAATACAAGGTGAAAGTCCGATTGT | 1.06 | 0.319 | 0.48 | 0.617 | 0.375 | 3.89 | 1.59 | 0.0936
20 | TAGCCTAGGTCATGCGGGCCAGTTTAGTGTCGGC | 3.03 | 3.96 | 4.73 | 0.93 | 3.2 | 3.02 | 1.07 | 0.95
21 | TCATATAGGTAAAAGGTGAAAGTAGGTGTGGTAA | 2.04 | 2.13 | 1.16 | 2.18 | 3.34 | 2.19 | 0.852 | 0.549
22 | ACTAGCAGGCCAAGGGGCACTCAAGATTAGTCCG | 0.873 | 0.423 | 0.766 | -0.00995 | 0.366 | 0.0441 | -0.582 | 0.169
23 | CCTAGCAGGCCAGGGTCACACAAGCATTTCGCTT | 2.98 | 3.72 | 2.62 | 0.238 | 4.27 | 3.45 | 1.54 | 1.18
24 | CAAACTATGTCAAGGTCAAAGTCGGTTTGTGCCA | 4.39 | 4.59 | 4.75 | 2.54 | 4.98 | 4.03 | 3.78 | 4.25
25 | TCTCGTAGATCAATAGAGGTTAAGAAAGTGCGCT | 0.966 | 0.48 | 0.249 | 0.754 | 1.19 | 2.07 | -0.641 | 0.163
26 | TTTCGGAGGACACGAAGGTCAGAGCTTTCCAGAG | 3.81 | 3.45 | 4.21 | 0.363 | 2.22 | 3.06 | 1.45 | 1.86
27 | CCAGACCGGTGAAAGGTAACTCAGTCTGGTACGC | 0.414 | 0.36 | -0.096 | -0.727 | 0.696 | 0.429 | -0.178 | -0.186
28 | GCTAGTAGTTGAAAGGGCAACCGAATGATTCTCG | 1.73 | 1.22 | 0.96 | 0.488 | 1.47 | 0.474 | -0.735 | -0.34
